A word on the inhibition: it is the change of the read-out against control, counted positive when it falls.

SMILES strings stand for the structures. A number with no mark means an inactive call. For some of these results: Potency and affinity values are given separately. Active and inactive are the calls of the source. Unless noted, the rule behind the calls is not given here.

The text below walks through data of PubChem BioAssay.

A short description of assay [1]: antimalarial activity against Dd2 strain (AID 2302;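 active = growth inhibition above 50% at the single 2 µM test dose, taken to imply half-maximal potency below 2 µM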;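 note: 0% = DMSO untreated growth and 100% = chloroquine plus artemisinin killed control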). Conditions: P. falciparum Dd2 in RBCs, LDH growth readout, 72 h; at 2 µM; active compounds read high.
Assay [2] is described as follows: HepG2 cytotoxicity, primary screen, cytotoxicity control for P. falciparum antimalarial project, cell-based, ATP luminescence (AID 2303;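 active = inhibition above 50%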;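 note: 0% = DMSO wells and 100% = digitonin-killed cells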). Conditions: HepG2 viability, 24-48 h, at 10 µM, active compounds read high.
Assay [3] has as its target L-lactate dehydrogenase (Plasmodium falciparum (isolate CDC / Honduras)) (UniProt Q27743). In words: PfLDH activity inhibition – cell lysate, 3D7 strain, counter-screen for P. falciparum growth inhibition project (AID 2304).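 Note: 0% = vehicle and 100% = reference inhibitor.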 To be noted: P. falciparum 3D7 crude extract, LDH APAD/NBT absorbance; at 2 µM; active compounds read high. Background: A counterscreen serves to expose hits that act by an unwanted route or on another target.

Assay [4] can be described thus: inhibition of 3D7 malaria parasite growth – strain 3D7 (AID 2306).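 Note: 0% = DMSO wells and 100% = chloroquine plus artemisinin control wells.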 To be noted: P. falciparum 3D7 erythrocytic growth, LDH absorbance, 72 h; at 2 µM; active compounds read high.
Assay [5] addresses Calcium-dependent protein kinase 1 (Plasmodium falciparum (isolate 3D7)) (UniProt P62344). In words: PfCDPK1 kinase inhibitors, biochemical, TCAMS library (AID 1159585; cut-off not given, nearly all actives have IC50 up to about 0.98 µM;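 note: inhibitors leave more ATP so luminescence rises with inhibition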). To be noted: recombinant PfCDPK1, Kinase-Glo ATP depletion luminescence. Background: Kinase-Glo reads ATP consumption through a luciferase reaction.
In assay [6] the target is Plasmodium falciparum protein kinase 6 (PK6, PF3D7_1337100) (UniProt Q8IDW1). Kind of assay: PfPK6 kinase inhibitors, biochemical, TCAMS library (AID 1159586). To be noted: recombinant PfPK6, Kinase-Glo ATP depletion luminescence.
Chain of Plasmodium falciparum protein kinase 6 (PK6, PF3D7_1337100) (Q8IDW1 1-305): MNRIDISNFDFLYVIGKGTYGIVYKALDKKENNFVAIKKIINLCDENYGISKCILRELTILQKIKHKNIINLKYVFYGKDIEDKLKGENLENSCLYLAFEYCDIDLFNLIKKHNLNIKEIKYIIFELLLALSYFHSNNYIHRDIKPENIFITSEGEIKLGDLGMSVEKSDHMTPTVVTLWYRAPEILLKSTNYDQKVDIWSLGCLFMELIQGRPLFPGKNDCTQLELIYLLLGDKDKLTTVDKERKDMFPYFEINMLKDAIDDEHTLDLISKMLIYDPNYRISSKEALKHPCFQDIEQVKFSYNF
Assay [7] has as its target Protein kinase 7 (PK7), Plasmodium falciparum 3D7 (PF3D7_0213400) (UniProt Q7YTF7). Kind of assay: inhibition of Plasmodium PK7 catalytic activity – biochemical, TCAMS antimalarial set, Kinase-Glo luminescence (AID 1159587). To be noted: recombinant PfPK7, Kinase-Glo ATP depletion luminescence.
Assay [8] addresses Calcium-dependent protein kinase 4 (Plasmodium falciparum (isolate 3D7)) (UniProt Q8IBS5). Kind of assay: PfCDPK4 kinase inhibitors, biochemical, TCAMS library (AID 1159588; cut-off not given, nearly all actives have IC50 up to about 0.91 µM). Conditions: recombinant PfCDPK4, Kinase-Glo ATP depletion luminescence.

Chain of L-lactate dehydrogenase (Plasmodium falciparum (isolate CDC / Honduras)) (Q27743 whole entry, looked up): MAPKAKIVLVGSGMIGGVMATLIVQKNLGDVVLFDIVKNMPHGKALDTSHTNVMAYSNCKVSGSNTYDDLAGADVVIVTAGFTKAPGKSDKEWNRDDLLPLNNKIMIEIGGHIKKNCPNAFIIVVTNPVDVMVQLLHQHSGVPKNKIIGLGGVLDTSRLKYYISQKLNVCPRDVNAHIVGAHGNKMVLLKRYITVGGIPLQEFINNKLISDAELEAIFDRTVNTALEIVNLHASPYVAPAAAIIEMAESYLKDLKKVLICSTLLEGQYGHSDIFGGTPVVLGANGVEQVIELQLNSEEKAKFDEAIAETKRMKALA
Chain of Calcium-dependent protein kinase 4 (Plasmodium falciparum (isolate 3D7)) (Q8IBS5 whole entry, looked up): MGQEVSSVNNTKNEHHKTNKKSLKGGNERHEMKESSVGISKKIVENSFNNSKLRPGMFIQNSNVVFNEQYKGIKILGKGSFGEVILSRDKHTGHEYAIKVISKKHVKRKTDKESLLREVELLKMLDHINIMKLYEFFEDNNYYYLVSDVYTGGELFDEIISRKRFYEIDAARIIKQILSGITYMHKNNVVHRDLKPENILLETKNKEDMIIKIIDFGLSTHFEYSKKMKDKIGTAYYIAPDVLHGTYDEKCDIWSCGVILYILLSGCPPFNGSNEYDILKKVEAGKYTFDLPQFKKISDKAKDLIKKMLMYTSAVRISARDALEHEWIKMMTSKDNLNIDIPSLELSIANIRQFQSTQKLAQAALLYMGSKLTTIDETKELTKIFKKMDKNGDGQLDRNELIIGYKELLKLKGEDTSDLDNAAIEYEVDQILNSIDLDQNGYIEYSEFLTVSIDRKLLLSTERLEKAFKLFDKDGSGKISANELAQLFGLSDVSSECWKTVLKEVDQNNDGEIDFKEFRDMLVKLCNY
Chain of Calcium-dependent protein kinase 1 (Plasmodium falciparum (isolate 3D7)) (P62344 whole entry, looked up): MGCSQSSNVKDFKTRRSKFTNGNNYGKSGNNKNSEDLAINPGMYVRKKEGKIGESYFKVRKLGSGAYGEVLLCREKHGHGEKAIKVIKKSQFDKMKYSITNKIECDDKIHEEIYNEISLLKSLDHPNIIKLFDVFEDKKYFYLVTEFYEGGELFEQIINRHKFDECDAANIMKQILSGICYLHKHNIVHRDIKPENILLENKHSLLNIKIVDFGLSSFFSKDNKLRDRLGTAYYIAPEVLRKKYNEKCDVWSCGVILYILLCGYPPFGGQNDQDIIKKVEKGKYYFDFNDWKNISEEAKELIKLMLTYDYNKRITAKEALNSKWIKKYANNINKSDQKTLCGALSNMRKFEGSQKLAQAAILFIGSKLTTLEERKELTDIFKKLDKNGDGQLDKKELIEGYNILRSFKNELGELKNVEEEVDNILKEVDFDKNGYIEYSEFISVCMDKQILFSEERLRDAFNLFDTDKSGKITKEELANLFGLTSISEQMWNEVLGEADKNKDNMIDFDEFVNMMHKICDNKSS
Chain of Protein kinase 7 (PK7), Plasmodium falciparum 3D7 (PF3D7_0213400) (Q7YTF7 1-343): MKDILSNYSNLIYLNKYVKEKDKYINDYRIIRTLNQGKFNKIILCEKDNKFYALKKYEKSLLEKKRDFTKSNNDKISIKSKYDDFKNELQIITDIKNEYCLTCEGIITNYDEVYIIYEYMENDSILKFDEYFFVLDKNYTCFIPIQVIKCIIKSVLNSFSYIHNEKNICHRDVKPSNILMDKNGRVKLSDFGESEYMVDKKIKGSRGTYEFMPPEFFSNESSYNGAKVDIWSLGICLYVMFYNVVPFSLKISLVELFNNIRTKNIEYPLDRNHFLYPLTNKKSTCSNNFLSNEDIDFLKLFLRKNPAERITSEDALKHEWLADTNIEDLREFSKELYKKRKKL

As to `O=C(Nc1cccc(CN2CCCN(Cc3ncc[nH]3)CC2)c1)c1cc2ccccc2s1`, the growth inhibition in assay [1] is 35%; in assay [4], 99% (active). In addition, the inhibition in assay [2] was 22%; in assay [3], -2%. For the same compound, the result in assay [5], in assay [6], in assay [7] and in assay [8] was inactive.
Consider `O=C(NCc1ccccc1)O[C@@H]1CNCC[C@H]1c1ccc(C(O)Cc2ccccc2)cc1` (stereo not given in full), for which the growth inhibition in assay [1] was 5%; in assay [4], 87% (active). The inhibition in assay [2] was 8%; in assay [3] it was 4%. For the same compound, the result in assay [5], in assay [6], in assay [7] and in assay [8] was inactive.
Regarding `Cc1c(Cn2ncc(N3C[C@@H](C)N[C@@H](C)C3)c(Cl)c2=O)cccc1NC(=O)Nc1ccc(-c2ccccc2)cc1`, the growth inhibition is 35% in assay [1] and 97% (active) in assay [4]. Further, the inhibition in assay [2] is 97% (active); in assay [3], -6%. Also, the outcome in assay [5], in assay [6], in assay [7] and in assay [8] was inactive.
On to `NC(N)=NN=Cc1ccccc1OCc1ccccc1Cl`, for which the growth inhibition in assay [1] is 30%; in assay [4], 101% (active). For the same compound, the figures for the inhibition in assay [2] and in assay [3] were 14% and 5%, respectively. Also, the result in assay [5], in assay [6], in assay [7] and in assay [8] was inactive.
With `Cc1cccc2[nH]c(-c3cccc(-c4ccc(NC(=O)c5ccncc5)cc4)c3)nc12`, the growth inhibition in assay [1] is 74% (active); in assay [4], 98% (active). For the same compound, the figures for the inhibition in assay [2] and in assay [3] were 34% and -5%, respectively. For the same compound, the outcome in assay [5], in assay [6], in assay [7] and in assay [8] was inactive.
As to `COc1ccc2nc(C)cc(NN=Cc3ccc(F)cc3)c2c1`, the values for the growth inhibition in assay [1] and in assay [4] were 99% (active) and 100% (active), respectively. Besides, the figures for the inhibition in assay [2] and in assay [3] were 5% and -8%, respectively. Further, the outcome in assay [5], in assay [6], in assay [7] and in assay [8] was inactive.
Consider `CCOC(=O)c1cncc(/C=C/c2cc(C)cnc2N)c1`, for which the growth inhibition is 3% in assay [1] and 86% (active) in assay [4]. The inhibition in assay [2] was 4%; in assay [3], -4%. Besides, the result in assay [5], in assay [6], in assay [7] and in assay [8] was inactive.
Regarding `CN1CCN(c2ccnc3ccc(NC(=O)Cc4ccc(Br)c5ccccc45)cc23)CC1`, the growth inhibition in assay [1] was 99% (active); in assay [4], 96% (active). In addition, the inhibition in assay [2] is 8%; in assay [3], -3%. Also, the outcome in assay [5], in assay [6], in assay [7] and in assay [8] was inactive.
`Cc1cnc(CS(=O)c2nc3ccc(C(F)(F)F)cc3[nH]2)cc1OCc1ccccc1` (stereo not given): the growth inhibition in assay [1] is 76% (active); in assay [4] it was 93% (active). Moreover, the inhibition is -7% in assay [2] and -2% in assay [3]. Also, the outcome in assay [5], in assay [6], in assay [7] and in assay [8] was inactive.
Take `COc1ccc2ncc(Cl)c(NCC3(O)CCC(NCc4ccc5c(n4)NC(=O)CS5)CC3)c2n1` (stereo not given): the values for the growth inhibition in assay [1] and in assay [4] were 31% and 96% (active), respectively. Besides, the inhibition in assay [2] is 39%; in assay [3], -3%. Further, the result in assay [5], in assay [6], in assay [7] and in assay [8] was inactive.
Turning to `Cc1sc2nc(CSc3ccccc3)nc(N3CCN(CC(=O)N4CCCC4)CC3)c2c1C`, the figures for the growth inhibition in assay [1] and in assay [4] were 69% (active) and 91% (active), respectively. The inhibition in assay [2] was 19%; in assay [3], 2%. Also, the outcome in assay [5], in assay [6], in assay [7] and in assay [8] was inactive.
In the case of `c1cc(CN2CCN(c3ccncc3)CC2)cc(-c2ccc(-c3nc4ccccc4[nH]3)cc2)c1`, the growth inhibition in assay [1] and in assay [4] was 100% (active) in each case. In addition, the inhibition in assay [2] is 60% (active); in assay [3], -11%. Also, the outcome in assay [5], in assay [6], in assay [7] and in assay [8] was inactive.
With `O=C(Nc1ccc(Br)cc1)c1cc(Br)ccc1NS(=O)(=O)c1cc(C(F)(F)F)cc(C(F)(F)F)c1`, the growth inhibition in assay [1] is 67% (active); in assay [4], 85% (active). Further, the inhibition in assay [2] was 68% (active); in assay [3] it was -7%. In addition, the outcome in assay [5], in assay [6], in assay [7] and in assay [8] was inactive.
`Cc1ccc(S(=O)(=O)NC2=NC(C)(C)N(OCc3ccc(Cl)c(Cl)c3)C(N)=N2)cc1`: the growth inhibition is -3% in assay [1] and 88% (active) in assay [4]. The inhibition in assay [2] is -5%; in assay [3], 3%. For the same compound, the result in assay [5], in assay [6], in assay [7] and in assay [8] was inactive.
Regarding `CCCCCCC(C)c1cc(O)c2c(c1)OC(C)(C)C=C2c1ccncc1` (stereo not given), the values for the growth inhibition in assay [1] and in assay [4] were 29% and 98% (active), respectively. The inhibition was -7% in assay [2] and 0% in assay [3]. Moreover, the result in assay [5], in assay [6], in assay [7] and in assay [8] was inactive.
Consider `CC(C)C[C@@H](NC(=O)OC(C)(C)C)C(=O)Nc1ccc(Cc2ccc(NC(=O)[C@@H](CC(C)C)NC(=O)OC(C)(C)C)cc2)cc1`, for which the growth inhibition in assay [1] and in assay [4] was 96% (active) each time. The inhibition in assay [2] was 8%; in assay [3] it was 6%. Moreover, the outcome in assay [5], in assay [6], in assay [7] and in assay [8] was inactive.
Regarding `CCNC(=O)N1CCN(c2nc(-c3ccccc3)nc(COC)c2Cc2ccc(C)cc2)CC1`, the growth inhibition in assay [1] is 94% (active); in assay [4], 95% (active). In addition, the inhibition in assay [2] was 27%; in assay [3], 0%. Also, the result in assay [5], in assay [6], in assay [7] and in assay [8] was inactive.
Regarding `C#CCOc1ccc(N2C(N)=NC(N)=NC2(C)C)cc1`, the growth inhibition in assay [1] was -3%; in assay [4], 94% (active). The inhibition in assay [2] was 43%; in assay [3], 6%. The result in assay [5], in assay [6], in assay [7] and in assay [8] was inactive.
Consider `CCOc1cccc(C2c3c(oc4ccccc4c3=O)C(=O)N2CCN(CC)CC)c1` (stereo not given), for which the growth inhibition was 66% (active) in assay [1] and 100% (active) in assay [4]. For the same compound, the inhibition was 5% in assay [2] and -2% in assay [3]. For the same compound, the outcome in assay [5], in assay [6], in assay [7] and in assay [8] was inactive.
For `O=S(=O)(Nc1cccc(CCN2CCC(N3CCCCC3)CC2)c1)c1ccccc1C(F)(F)F`, the growth inhibition in assay [1] was 32%; in assay [4], 82% (active). In addition, the figures for the inhibition in assay [2] and in assay [3] were 21% and 1%, respectively. Also, the outcome in assay [5], in assay [6], in assay [7] and in assay [8] was inactive.
